# In the library only some 10% were active in any assay of this set; here they are far more common.
# G9a inh = G9a (human) methyltransferase inhibition. G9a H3K9 monomethylation, AlphaScreen, 2 h. Potency, µM (series often up to 102 µM), hits mostly inhibitors. actives 8.8% (n = 350,000). AID 504332; further: nearly all actives have a fitted effect of over 75% in size
# Target sequence (Q96KQ7 913-1193 limits assumed): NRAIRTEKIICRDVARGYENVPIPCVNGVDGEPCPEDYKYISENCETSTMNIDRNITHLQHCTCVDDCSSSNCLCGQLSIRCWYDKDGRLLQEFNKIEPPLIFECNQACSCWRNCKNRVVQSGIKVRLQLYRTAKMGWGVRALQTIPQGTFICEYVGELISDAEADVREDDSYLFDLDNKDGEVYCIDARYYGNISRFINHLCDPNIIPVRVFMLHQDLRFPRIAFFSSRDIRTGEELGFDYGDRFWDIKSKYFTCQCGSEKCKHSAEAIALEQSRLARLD
#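 G9a (20 nM) was preincubated 15 min with compound, then reacted 2 h at room temperature with 500 nM biotin-H3K9 peptide and 20 µM SAM. Monomethyl-H3K9 detected by AlphaScreen using anti-H3K9me1 antibody.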
# JMJD2A Tudor = blocks the human JMJD2A Tudor domain. O75164. AlphaScreen JMJD2A-Tudor / H3K4me3 peptide binding. Potency, µM (highest dose often 114 µM), usual class: inhibitors. actives 4.4% (n = 390,000). AID 504339; further: nearly all actives have a fitted effect of over 50% in size
# GLS inhibitor = inhibitors of human glutaminase (GLS); GLS enzymatic activity, qHTS titration; AID 624170; actives 0.21% (n = 410,000); Potency, µM (series often up to 45.5 µM), usual class: inhibitors
#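 Read-out is an Amplex red fluorescence increase coupled through glutamate oxidase and HRP, measured before and after 30 min room-temperature incubation. hKGA is in 45 mM KH2PO4 (pH 8.2) with 0.02% Tween-20; glutamine added as 1mM solution.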
# HP1b binding inh = blocks HP1-beta chromodomain binding to methylated histone tails; P83916; AID 540317; AlphaScreen HP1-beta / biotin-H3K9me3 peptide binding; actives 0.56% (n = 390,000); Potency, µM (doses to about 114 µM), usual class: inhibitors; further: nearly all actives have a fitted effect of over 70% in size
# Target sequence (P83916 whole entry, looked up): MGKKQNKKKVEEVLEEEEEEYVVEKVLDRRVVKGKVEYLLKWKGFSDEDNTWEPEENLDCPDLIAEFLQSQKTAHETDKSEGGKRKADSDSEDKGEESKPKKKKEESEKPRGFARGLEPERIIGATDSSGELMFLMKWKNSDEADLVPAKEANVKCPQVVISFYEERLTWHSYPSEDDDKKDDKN
#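 HP1-beta protein (50 nM final) preincubated 30 min at room temperature with biotinylated H3(1-18)K9me3 peptide (50 nM) in PBS pH 7.4, 0.01% Tween-20, then compound added for 30 min. AlphaScreen streptavidin donor/nickel chelate acceptor beads (10 ug/mL final), 30 min dark, luminescence read.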
# L3MBTL1 inh = L3MBTL1 (human) inhibition. Q9Y468. AlphaScreen L3MBTL1–H3K9me1 peptide binding. actives 0.66% (n = 230,000). Potency, µM (doses to about 57.1 µM), usual class: inhibitors; further: nearly all actives have a fitted effect of over 60% in size
#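 Read-out is AlphaScreen signal from streptavidin donor and nickel chelate acceptor beads (10 ug/mL final each) bridging L3MBTL1 (50 nM) and biotinylated K9-monomethylated H3(1-15) peptide (75 nM), after 30 min compound exposure at room temperature.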
# BAZ2B block = inhibitors of human BAZ2B bromodomain | Q9UIF8 | AlphaScreen BAZ2B-H3K14Ac peptide displacement | Potency, µM (series often up to 114 µM), most hits filed as inhibitors | actives 4.4% (n = 360,000) | AID 504333; further: nearly all actives have a fitted effect of over 60% in size
#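 BAZ2B (50 nM) with biotin-H3(5-23)K14Ac peptide (50 nM) in PBS pH 7.4, 0.01% Tween-20, preformed 30 min, then compound 30 min at room temperature; top concentration 110uM. AlphaScreen streptavidin donor/nickel chelate acceptor beads (10 ug/mL final), 20 min dark, signal read.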
# Hits are given with their value; i = inactive; ? = inconclusive; nt = no result shown; ! = repeats disagree; [ ] = dose if it differs, or a comment. The call rests on the fitted dose curve; in most records, active means well fitted curve in the direction sought with a large enough effect; inconclusive means small, poorly fitted or top-dose-only effect, or another doubt; inactive means no such curve, though single readings can be large; an effect the other way counts as inactive or inconclusive.
SMILES,G9a inh,JMJD2A Tudor,GLS inhibitor,HP1b binding inh,L3MBTL1 inh,BAZ2B block
CC(C)c1cccc(C(C)C)c1OC(=O)NC(=O)c1c(F)cccc1F,i[12.7 µM],i,i,i,nt,i
Cc1ccc(OCCn2cccc2/C=C2/C(=O)NC(=O)N(Cc3ccco3)C2=O)cc1,50.1µM,i,i,i,nt,i
COc1cccc(CN2CCc3nc(N4CCN(c5ncccn5)CC4)ncc3C2)c1,i[12.7 µM],63.1µM,i,i,nt,39.8µM
Cc1cnn(-c2cc(Oc3ccccc3)ncn2)c1,i,i,i,i,i,i
COc1ccc2c(c[n+](C)c3c4cc5c(cc4ccc23)OCO5)c1OC,17µM,nt,nt,nt,nt,nt
c1cc(CN2CCCC3(CCNCC3)C2)ccn1,i[12.7 µM],nt,nt,nt,nt,nt
OCCN(CC#CC(O)(c1ccccc1)C1CCCC1)CCO (stereo not drawn),50.1µM,?,i,i,i,i
Clc1ccc(C(c2ccc(Cl)cc2)n2cc[n+](CC(OCc3ccc(Cl)cc3Cl)c3ccc(Cl)cc3Cl)c2)cc1 (stereo not drawn),17.8µM!,50.1µM,14.1µM,i,i,i
CCOc1ccc(C=C2C(=O)NC(=S)NC2=O)cc1OCC,nt,?,i,i,nt,nt
CC[N@+]1(C)CCC[C@@H](OC(=O)C(O)(c2ccccc2)c2ccccc2)C1,i[21.5 µM],nt,nt,nt,nt,nt
c1cnc(N2CC[C@@]3(CCCNC3)C2)nc1,i[12.7 µM],nt,nt,nt,nt,nt
C=CCO[C@@H](Cn1ccnc1)c1ccc(Cl)cc1Cl,i[21.5 µM],nt,nt,nt,nt,nt
CCNC(C)Cc1ccc2c(c1)OCO2 (stereo not drawn),nt,nt,i,nt,nt,nt
C(=C\c1ccccc1)/CN1CCN(CCOC(c2ccccc2)c2ccccc2)CC1,11µM,nt,nt,nt,nt,nt
Cn1c(O)c(C=NC(CC(N)=O)C(=O)O)c(=O)n(C)c1=O (stereo not drawn),?,nt,nt,nt,i,i
Cn1c(O)c(/C=N/Nc2ccccc2)c(=O)n(C)c1=O,3.98µM,?,i,i,i,i
O=C1NC(=O)N(c2ccc3c(c2)OCO3)C(=O)/C1=C/c1ccsc1,?,i,i,i,i,i
C[N+]1(C)CCc2cc3c(cc2[C@H]1[C@@H]1OC(=O)c2c1ccc1c2OCO1)OCO3,22.4µM!,25.1µM!,i,i,i,?
CCN1C[C@@]2(COC)C3[C@@H](OC)C4[C@@H]1C3([C@@H]1C[C@]3(O)[C@H](OC(=O)c5ccccc5)[C@@H]1[C@]4(OC(C)=O)[C@@H](O)[C@@H]3OC)[C@H](OC)C[C@H]2O,i,nt,nt,nt,nt,nt
Nc1ccc(C2(c3ccc(N)cc3)CN3CCC2CC3)cc1,5.6µM,i,i,i,nt,i
CCOC(=O)CC(NC(=O)C(Cc1ccc(N(CCCl)CCCl)cc1)NC(C)=O)C(=O)OCC (stereo not drawn),nt,12.6µM,i,?,i,20µM
O=[As]O[As]=O (stereo not drawn),i,nt,i,nt,nt,nt
OCCNCCc1c[nH]c2ccc(OCc3ccccc3)cc12,?,39.8µM,i,i,nt,?
O=C(N/N=C/c1c(O)n(-c2ccccc2)c(=O)[nH]c1=O)c1ccncc1,i,?,i,i,i,?
Oc1ccc2c3c1O[C@H]1[C@@H](O)CC[C@@]4(O)C(C2)N(CC2CCC2)CCC314 (stereo partly drawn),i[12.7 µM],nt,i,nt,nt,nt
SMILES,G9a inh,JMJD2A Tudor,GLS inhibitor,HP1b binding inh,L3MBTL1 inh,BAZ2B block
CC(Cl)(Cl)/C(=N/P(=S)(N1CCOCC1)N1CCOCC1)N1CCOCC1,i,i,i,i,i,i
O=C1NC(=O)C(=Cc2coc3ccc(O)cc3c2=O)C(=O)N1,nt,i,i,i,i,?
Cc1ccc(N2C(=O)NC(=O)/C(=C\c3cc(C)n(-c4ccc(C(=O)O)cc4)c3C)C2=O)cc1,?,i,i,i,nt,i
CN1CCN(c2ccc(/C=C3\C(=O)NC(=S)N(c4cccc(Br)c4)C3=O)o2)CC1,?,?,11.2µM,?,i,39.8µM
N#C/C(=C\c1ccc(O)c(O)c1)C(=O)NCCCNC(=O)/C(C#N)=C/c1ccc(O)c(O)c1,1.68µM,nt,nt,nt,nt,nt
[Hg+][c]1ccccc1,?,nt,13µM,nt,nt,nt
CCCCC1C(=O)NC(=S)NC1=O,4.5µM,nt,nt,nt,i,i
O=C(Nc1nnc(-c2ccco2)o1)c1cccc2ccccc12,i,?,i,i,i,?
Cc1ccc2c(Cl)cc(Cl)c(O)c2n1,nt,i,?,i,nt,nt
O=c1[nH]c2ccccc2n1C1CCN(CCCC(c2ccc(F)cc2)c2ccc(F)cc2)CC1,i[12.7 µM],39.8µM,i,?,i,?
NC(Cc1ccc(N(CCCl)CCCl)cc1)C(=O)O (stereo not drawn),10.6µM!,nt,nt,nt,nt,nt
CCCCOc1ccc(C(C)=O)cc1Cc1c(O)[nH]c(=S)[nH]c1=O,i[0.501 µM],i,i,i,i[2.29 µM],i
O=[N+]([O-])c1ccc(Cl)c([N+](=O)[O-])c1,i,?,i,i,i,i
CN1C(=O)C(c2ccc([N+](=O)[O-])cc2[N+](=O)[O-])C(=O)N(C)C1=O,i[2.33 µM],?,i,i,nt,50.1µM
C[C@]12CC[C@H](O)C[C@H]1CCC1C2CC[C@]2(C)[C@@H](c3ccc(=O)oc3)C[C@H]3O[C@]132 (stereo partly drawn),i[12.7 µM],nt,i,nt,nt,nt
Cn1c(N2CCNCC2)nc2ccccc21,i[12.7 µM],i,i,i,nt,i
CSc1cccc(NC(=O)C2CCN(C(=O)c3cnn(-c4ccccc4)c3-n3cccc3)CC2)c1,?,i,i,i,nt,?
CCCCC1C(=O)NC(=S)N(C)C1=O (stereo not drawn),nt,79µM,i,i,nt,nt
Cc1ccc(N2C(=O)NC(=O)/C(=C/c3ccc(-c4ccc(C(=O)O)c(Cl)c4)o3)C2=O)cc1,10µM,i,11.2µM,i,nt,?
O=C1NC(=O)C2(Cc3ccccc3N3CCCC32)C(=O)N1 (stereo not drawn),50.1µM,i,i,i,nt,i
CC(C)=CCN1CC[C@@]2(C)c3cc(O)ccc3C[C@@H]1C2C (stereo partly drawn),nt,i,i,i,i,nt
O=C1NC(=O)C(=Cc2ccc(-c3ccc(S(=O)(=O)N4CCOCC4)cc3)o2)C(=O)N1,7.08µM,i,i,i,i,i
CC(=O)OC1CC[C@]2(C)C(CCC3C2CC[C@]2(C)C(C4=CC(=O)OC4)C(OC(C)=O)CC32O)C1 (stereo partly drawn),i[2.33 µM],nt,nt,nt,nt,nt
COc1ccc2c(c1OC)C(=O)O[C@H]2[C@H]1c2cc3c(cc2CCN1C)OCO3,i[21.5 µM],nt,nt,nt,nt,nt
Oc1cc(Cl)cc(Cl)c1Cl,i[0.501 µM],i,i,i,i,i
